# Source: PubChem
# Sampled rows, rich in hits. Any-hit rate of the full collection: about 3%.
# SENP7 block: SENP7 protease inhibition; Q9BQF6; recombinant SENP7, Z-RLRGG-aminoluciferin luminescence, 40 min; inhibition, % at 5 µM; 1.5% of 330,000 active;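 active = inhibition above about 50% at the single test dose, limit read from the data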;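 note: plate controls were DMSO with enzyme for no effect and no enzyme buffer wells for full effect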
# SENP6 block: inhibitors of human SENP6 protease. inhibition, % at 10 µM. 1.8% of 330,000 active. Q9GZR1. Recombinant SENP6 catalytic domain, aminoluciferin luminescence. AID 2599;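 active = inhibition above about 50% at the single tested dose, limit read from the data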;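 note: plate controls were DMSO wells with enzyme for no effect and DMSO wells lacking enzyme for full effect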
# Target sequence (Q9GZR1 628-1112 limits assumed): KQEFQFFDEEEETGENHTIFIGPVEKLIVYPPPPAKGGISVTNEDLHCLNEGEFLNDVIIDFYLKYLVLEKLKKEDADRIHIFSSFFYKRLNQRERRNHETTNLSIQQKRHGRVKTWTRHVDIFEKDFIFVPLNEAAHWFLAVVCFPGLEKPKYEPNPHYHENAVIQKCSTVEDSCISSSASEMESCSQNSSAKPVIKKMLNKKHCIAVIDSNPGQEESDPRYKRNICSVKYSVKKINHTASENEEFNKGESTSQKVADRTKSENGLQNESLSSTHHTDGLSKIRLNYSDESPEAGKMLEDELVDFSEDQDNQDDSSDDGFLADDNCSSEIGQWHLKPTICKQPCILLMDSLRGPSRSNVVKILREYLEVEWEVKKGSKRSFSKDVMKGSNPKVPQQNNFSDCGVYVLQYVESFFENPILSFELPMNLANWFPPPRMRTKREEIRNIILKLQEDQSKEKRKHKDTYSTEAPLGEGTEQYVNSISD
# SENP8 block-1: inhibitors of human SENP8 protease; 0.64% of 360,000 active; inhibition, % at 20 µM; Q96LD8; AID 602440; recombinant SENP8, Nedd8 substrate fluorescence; in the data active = inhibition mostly above about 40%, no sharp cut-off; inactive = mostly below about 27%
# TRAIL sens C8: sensitizes caspase-8 expressing cells to TRAIL | AID 624354 | NB7+C8 cells + TRAIL, ATPlite viability luminescence | inhibition (viability loss, TRAIL sensitization), % at 10 µM | 1% of 360,000 active;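 active = compounds causing at least 50% loss of cell viability in the single-dose screen, relative to plate controls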
# PPC-1+TRAIL kill: kills PPC-1 cancer cells in the presence of TRAIL; PPC-1 cells + TRAIL, ATPLite viability luminescence; cell killing (% activity), % at 4 µM or 5 µM; 0.41% of 220,000 active;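 active = cell killing above 50% in the first pass at 4 µM, then a duplicate retest at 5 µM averaging 50% or more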;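 note: plate controls were cells with TRAIL plus DMSO for no effect and medium-only wells lacking cells for full effect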
# SENP8 block-2: inhibitors of human SENP8 protease | Q96LD8 | purified SENP8, Z-RLRGG-aminoluciferin cleavage, luminescence | inhibition, % at 10 µM | 1.2% of 330,000 active | AID 2540; in the data active = inhibition above about 50%
# The depositor's hits bear a star; i = inactive; . = no result given.
SMILES,SENP7 block,SENP6 block,SENP8 block-1,TRAIL sens C8,PPC-1+TRAIL kill,SENP8 block-2
CCC(Oc1ccccc1OC)C(=O)N1CC(=O)Nc2ccccc21 (centres undefined),-7,-39,14,5,.,-3
Cn1c(SCC(=O)Nc2cccc(F)c2)nc2c(c1=O)SCC2,0,-7,7,-2,.,-3
C/C(=N\Nc1nc2ccccc2[nH]1)c1cc2ccccc2o1,2,-10,-203,59*,14,-15
O=c1[nH]c(Nc2nc3ccccc3o2)nc2c1CCCC2,0,35,-34,55*,49,22
COc1ccccc1OCCNC(=O)c1ccc2c(c1)OCCO2,-10,-6,8,52*,.,-15
Cc1cccc(C(=O)O/N=C(\N)c2ccc(Cl)cc2)c1,50,25,13,34,.,22
COc1ccc(NC(=O)c2cc(-c3cccnc3)nc3ccc(C)cc23)cc1OC,.,.,12,11,3,.
CC(=O)c1cccc(NC(=O)N2CCCC2C(=O)Nc2ccc3c(c2)OCO3)c1 (centres undefined),-7,-6,15,-13,19,4
CC[n+]1c(C)cc(C)n1-c1ccccc1,2,12,5,7,19,4
Oc1ccc(/C=N/Nc2ccc(Cl)nn2)c(O)c1O,4,20,49*,10,.,5
CCCCOc1ncnc2c1[nH]c1ccc(C)cc12,51*,16,-364,43,28,-5
COc1ccc(NC(=O)c2cc3ccc(O)cc3o/c2=N\O)cc1,16,47,1,74*,.,23
CCCN(CCC)CCCNC(=O)Cn1cnc2sc(C)c(S(=O)(=O)N3CCOCC3)c2c1=O,1,-20,13,-4,.,4
O=C1C(=O)N(c2ccc(O)cc2)C(c2ccccc2[N+](=O)[O-])/C1=C(\O)c1ccccc1 (centres undefined),7,6,12,-3,5,6
Nc1ccc(N2CCN(C(=O)c3cccs3)CC2)cc1,-4,-3,50*,-5,13,-8
NNC(=O)c1cn2ccccc2n1,12,5,6,-7,28,1
Cn1ccc2c([N+](=O)[O-])cccc2c1=O,6,-20,11,-9,-4,-2
Cc1c(Cl)cccc1Nc1nc(N)nc(CSc2ncccn2)n1,-9,4,18,91*,-10,-10
CCN1C(=O)[C@H]2[C@@H](c3ccc(C)cc3)N[C@]3(CCCN(Cc4ccc(Cl)cc4)C3=O)[C@H]2C1=O,.,.,8,8,.,.
COc1cc([N+](=O)[O-])cc(/C=N/NC(=O)c2ccc(C)nc2)c1O,77*,75*,27,24,6,58*
COc1ccc(-c2noc(N3CCC(C(=O)Nc4cc(OC)c(OC)c(OC)c4)CC3)n2)cc1,0,-8,9,1,.,2
O=C(CSc1ncccn1)NCc1cccc(Cl)c1,5,-6,2,-5,-5,5
NC(c1csc(NC(=O)Nc2ccc(OC(F)(F)F)cc2)n1)C1CCCCC1 (centres undefined),.,.,7,85*,.,.
Cc1c(C(=O)N(CCC#N)c2ccccc2)sc2nc3n(c(=O)c12)CCCC3,-7,-8,12,-14,.,-6
O=C(NC(=S)NC12CC3CC(CC(C3)C1)C2)c1ccc(F)cc1,6,9,14,-1,.,-8
SMILES,SENP7 block,SENP6 block,SENP8 block-1,TRAIL sens C8,PPC-1+TRAIL kill,SENP8 block-2
CN(C)CC(C)(C)CNC(C(=O)Nc1ccc(Cl)cc1C(F)(F)F)c1ccccc1 (centres undefined),1,5,16,10,21,-3
CCOc1ccc(-c2cc(C(=O)N/N=C(\C)c3cccnc3)c3ccccc3n2)cc1,6,6,-414,68*,.,4
Cc1cccc(CSc2ncccc2C(=O)O)c1,11,9,5,3,54*,-8
CCc1n[n+](CC(=O)c2ccccc2)c(N)s1,.,.,15,59*,65*,.
Cc1nc2nc(C)n(CCN3CCOCC3)c(=O)c2c(-c2cccc([N+](=O)[O-])c2)c1C(=O)CCCCCCCCCCN1CCC(c2ccccc2)(c2ccccc2)CC1,.,.,21,92*,.,.
CC1(C)Cc2nc3scc(NC(=O)c4ccccc4)c3cc2CO1,-3,3,9,16,9,11
Cc1ccc(S(=O)(=O)N2CCC(C(=O)NCCc3ccc(S(N)(=O)=O)cc3)CC2)cc1,-2,7,6,-6,53*,-5
Cc1nc(Nc2ccccc2)sc1C(=O)c1ccc(F)cc1,4,-36,-9,-3,.,-3
COc1ccccc1C(=O)COC(=O)c1cccs1,3,10,4,-8,.,-4
O=C(COc1ccc(C(F)(F)F)cc1[N+](=O)[O-])Nc1cccc(C(F)(F)F)c1,6,-13,21,8,52*,-8
CSc1ncccc1C(=O)Nc1nc2ccc(Oc3ccccc3)cc2s1,95*,94*,-159,7,2,90*
Nc1c2ccccc2nc2ccccc12,2,7,i,64*,29,11
CC(=O)c1ccc(N2CCN(S(=O)(=O)c3ccc4c(c3)NC(=O)CO4)CC2)cc1,12,-5,-140,-11,.,-3
O=C(CN1CCN(S(=O)(=O)c2ccccc2)CC1)Nc1ccc2c(c1)CCC2,-9,-22,11,1,20,-12
Cc1cc(C(=O)COC(=O)c2cccc(S(=O)(=O)N(C)C)c2)c(C)n1CC1CCCO1 (centres undefined),0,2,-4,62*,.,10
CCOc1ccc(S(=O)(=O)NCCc2cn3ccccc3n2)cc1,-9,-7,-32,-36,.,-9
COc1nn(-c2ccccc2)c(=O)c(Cl)c1Cl,-10,3,2,91*,.,-6
COCCN1CCC(CO)C1 (centres undefined),.,.,9,-2,.,.
CCOc1ccc(C(=O)Nc2ccc3[nH]ncc3c2)cc1,5,13,6,72*,.,-8
COc1ccc(NC(=O)c2cc(-c3ccncc3)nc3ccc(Br)cc23)cc1OC,10,-3,14,54*,.,-7
CS(=O)(=O)N1CCN(c2nc3ccc(Cl)cc3s2)CC1,0,-14,26,-6,4,9
Cc1cc2nc(-c3nnnn3C3CCCCC3)c(=O)[nH]c2cc1C,.,.,-381,-10,.,.
CCOc1ccccc1NC(=O)c1nc(S(=O)(=O)Cc2ccccc2)ncc1Cl,0,-4,6,96*,.,-4
CC(C)(C)OC(=O)NCCCCCNC(=O)c1nc[nH]c1C(=O)NCc1ccc(CNC(=O)OC(C)(C)C)cc1,3,-11,7,58*,.,1
CCCC1=C(C(=O)OCC)C(c2ccc(OC)c(CSc3ccccn3)c2)C(C#N)=C(N)O1 (centres undefined),-3,11,-77,0,13,5
